# Compound activity deposited in PubChem BioAssay by Broad Institute.
# Sampled rows, rich in hits. Any-hit rate of the full collection: about 2.5%.
# c-Myc SMM: c-Myc (human) binding; hit rate 1.5% among 17,000; calls only; small molecule microarray, His-c-Myc binding, anti-His fluorescence;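 active = spot fluorescence over background with P-value below 7% in all four replicate spots, showing protein binding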;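 also: score is binary with 100 for all four spots passing and 0 otherwise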
# STAT3 SMM: binds human STAT3 on microarray; P40763; Small molecule microarray, His-STAT3 binding, anti-His fluorescence; calls only; hit rate 0.2% among 17,000;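 active = compounds whose four printed spots each show fluorescence over background unusually high for their array block, chance value under 7%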
# NFkB SMM: binders of human NF-kappa-B p105 | P19838 | Small molecule microarray, anti-His fluorescence binding | calls only | hit rate 1.3% among 17,000;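 active = spot fluorescence over background significantly raised, with a chance value under 7% in all four replicate spots of the compound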;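 also: probe protein is his-tagged human p50 processed subunit at 1 µg/ml; raw spot fluorescence signals with no normalization applied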
# Target sequence (P19838 1-433 limits assumed): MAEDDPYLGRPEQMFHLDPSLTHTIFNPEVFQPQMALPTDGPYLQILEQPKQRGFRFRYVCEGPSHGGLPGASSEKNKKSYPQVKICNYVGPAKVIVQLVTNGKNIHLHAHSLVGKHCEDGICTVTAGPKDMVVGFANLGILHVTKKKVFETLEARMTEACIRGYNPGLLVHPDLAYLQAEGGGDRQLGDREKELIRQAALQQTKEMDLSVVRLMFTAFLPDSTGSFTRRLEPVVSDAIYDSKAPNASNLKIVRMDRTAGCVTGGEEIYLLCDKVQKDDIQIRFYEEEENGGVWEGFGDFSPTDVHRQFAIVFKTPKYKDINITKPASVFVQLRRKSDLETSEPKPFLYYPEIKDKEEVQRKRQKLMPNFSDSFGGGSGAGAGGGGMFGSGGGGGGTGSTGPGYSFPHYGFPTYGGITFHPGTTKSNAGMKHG
# p53 mut binder: mutant p53 (human) binding | AID 624136 | small molecule microarray binding, anti-GST fluorescence | hit rate 0.4% among 17,000 | calls only;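 active = compounds whose four printed spots each glow above background more than chance allows, each with a p-value under 7%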
# * hit, by the source's call; i = inactive; + = active, no number.
SMILES,c-Myc SMM,STAT3 SMM,NFkB SMM,p53 mut binder
CC(C)(C)c1ccc(OCc2nnc(Sc3ccc([N+](=O)[O-])cn3)n2-c2ccccc2)cc1,i,i,i,i
COc1ccc(C(=O)CSc2nc3ccccc3c(=O)[nH]2)cc1OC,i,i,i,i
C/C=C(\C)C(=O)OC(C)(C)C1Cc2cc3ccc(=O)oc3cc2O1 (centres undefined),i,i,i,+
Cc1ccc(S(=O)(=O)N[C@@H](Cc2ccccc2)C(=O)NCCn2cc(-c3ccccc3N)nn2)cc1,i,i,i,i
Cc1ccc(S(=O)(=O)N[C@H](C(=O)NCCn2cc(CN3C(=O)COC[C@H]3c3ccccc3)nn2)C(C)C)cc1,i,i,i,+
CN(C/C=C/c1ccccc1[N+](=O)[O-])CCc1ccccn1,i,i,i,i
C[C@@H]1CCCCO[C@@H](CN(C)Cc2ccc(C(=O)O)cc2)[C@H](C)CN([C@H](C)CO)C(=O)c2cc(NC(=O)Nc3ccc(C(F)(F)F)cc3)ccc2O1,i,i,+,i
C=CC[C@@]12N=C(c3ccc(OCCCO)cc3)O[C@@H]1c1ccccc1CN(Cc1ccccc1)C2=O,i,i,i,i
CC1(C)CC[C@@]2(C(=O)O[C@@H]3O[C@H](CO)[C@@H](O)[C@H](O)[C@H]3O)C(C1)C1=CCC3[C@@]4(C)CC[C@@H](O[C@@H]5O[C@H](C(=O)O)[C@@H](O[C@@H]6OC[C@@H](O)[C@H](O)[C@H]6O)[C@H](O)[C@H]5O)C(C)(C)C4CC[C@@]3(C)[C@]1(C)C[C@H]2O (some centres undefined),i,i,i,i
COC(=O)c1cn(CC(=O)Nc2ccccc2C(F)(F)F)c2ccccc12,i,i,i,i
COC(=O)c1cc(Br)ccc1NC(=O)COc1ccc(C(C)(C)C)cc1,+,i,i,i
COc1ccc(S(=O)(=O)Nc2ccc(Br)c3cccnc23)c([N+](=O)[O-])c1,i,i,i,i
COC(=O)c1c(NC(=O)CC2Nc3cccc4cccc(c34)NC2=O)sc(C)c1C (centres undefined),+,i,i,i
Cc1cc(C)n(CC(O)Cn2ccc3ccccc32)n1 (centres undefined),+,i,+,i
COC(=O)c1ccccc1NC(=O)CSc1nc(-c2ccc(F)cc2)cs1,i,i,i,i
O=C(CSc1ccc([N+](=O)[O-])cn1)N1CCc2ccccc21,i,i,i,i
C[C@@H]1CCCCO[C@@H](CN(C)S(C)(=O)=O)[C@@H](C)CN([C@@H](C)CO)C(=O)c2cc(NS(=O)(=O)c3ccccc3)ccc2O1,i,i,i,i
CSCC(NS(=O)(=O)c1ccc(Br)cc1)C(=O)O (centres undefined),+,i,+,i
O=C(CCS(=O)(=O)c1ccc2ccccc2c1)Nc1ccccc1,i,i,i,i
Cc1ccccc1NC(=O)COc1ccc(-c2nc3sc4c(c3c(=O)[nH]2)CCCC4)cc1,i,i,i,i
O=[N+]([O-])c1ccc(NCCNCCO)cc1,i,i,i,+
C[C@@H]1CCCCO[C@@H](CN(C)C(=O)c2ccccc2)[C@@H](C)CN([C@H](C)CO)C(=O)c2cc(NC(=O)Nc3cccc4ccccc34)ccc2O1,+,i,+,+
CN(C)CCCNc1oc(-c2ccccc2F)nc1C#N,+,i,i,i
Cc1cc(-n2nc3ccccc3n2)c2oc(SCc3nnc(-c4ccccc4)o3)nc2c1,i,i,i,i
C[C@@H]1CCCCO[C@H](CN(C)C(=O)Nc2ccc(C(F)(F)F)cc2)[C@H](C)CN([C@@H](C)CO)C(=O)c2cc(NS(C)(=O)=O)ccc2O1,i,+,i,i
SMILES,c-Myc SMM,STAT3 SMM,NFkB SMM,p53 mut binder
C[C@H](CO)N1C[C@H](C)[C@H](CN(C)C(=O)Nc2ccc(C(F)(F)F)cc2)OCCCC[C@H](C)Oc2ccc(NC(=O)Nc3ccc(F)cc3)cc2C1=O,i,i,+,i
CC1=C(C(=O)c2ccccc2)C(NC(=O)c2ccncc2)(C(F)(F)F)C(=O)N1Cc1ccccc1 (centres undefined),i,i,i,i
C[C@@H]1CN([C@@H](C)CO)C(=O)c2cc(NS(=O)(=O)c3ccccc3)ccc2O[C@@H](C)CCCCO[C@@H]1CN(C)C(=O)C1CCCCC1,i,+,i,i
C[C@@H]1CCCCO[C@@H](CN(C)C(=O)Nc2ccc(C(F)(F)F)cc2)[C@H](C)CN([C@@H](C)CO)C(=O)c2cc(NS(C)(=O)=O)ccc2O1,+,i,i,i
COc1ccc(NC(=O)Nc2ccc3c(c2)CC(=O)N([C@@H](C)CO)C[C@H](C)[C@@H](CN(C)Cc2ccc(Oc4ccccc4)cc2)O3)cc1,i,i,i,+
C[C@@H]1CN([C@H](C)CO)C(=O)c2cc(NC(=O)NC3CCCCC3)ccc2O[C@@H]1CN(C)C(=O)NC1CCCCC1,i,i,i,i
COc1cc(OC)nc(NC(=O)CSc2nc3ccccc3s2)n1,i,i,i,i
C[C@@H]1CCCCO[C@@H](CN(C)C(=O)Nc2ccc(C(F)(F)F)cc2)[C@H](C)CN([C@@H](C)CO)C(=O)c2cc(NC(=O)c3ccncc3)ccc2O1,+,i,+,i
CC1OC(OC2C(OC3C(O[C@H]4CC[C@@]5(C)C(CC[C@]6(C)C5CC=C5C7CC(C)(C)CC(O)[C@]7(C)CC[C@]56C)C4(C)C)OC(C(=O)O)C(O)C3O)OCC(O)C2O)C(O)C(O)C1O (some centres undefined),+,i,+,i
